Screening data deposited in PubChem by several laboratories.
CYP2C19 inhib: inhibitors of human CYP2C19. CYP2C19 Supersomes, luciferin-H EGE luminescence, 30 min. inhibition, % at 5 µM. actives 21% (n = 96,000);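 active = CYP2C19 inhibition above a set limit at 5 µM in the primary screen, cut at about 50% in these data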;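 note: plate controls were negative control wells for no effect and 2.5 mM tranylcypromine positive control for full effect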
PostGolgi yeast: growth inhibition of a yeast mutant, post-Golgi transport screen; AID 739; inhibition, % at 10 µM; post-Golgi transport phenotypic cell assay; actives 0.9% (n = 98,000);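 note: yeast cells grown in 1536-well plates; yeast grown about 18 h at 30C before absorbance read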
CYP2C9 act: activators of human CYP2C9; P11712; recombinant CYP2C9, luciferin-H conversion, luminescence; hits give high values; factor 1 = untreated enzyme, 0 = blocked; activation factor at 5 µM; actives 1.4% (n = 96,000); AID 1024;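 active = activation factor of 2 or more for CYP2C9 at a 5 µM dose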;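 note: 0 = sulfaphenazole-blocked wells and 1 = vehicle-only wells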
Target sequence (P11712 whole entry, looked up): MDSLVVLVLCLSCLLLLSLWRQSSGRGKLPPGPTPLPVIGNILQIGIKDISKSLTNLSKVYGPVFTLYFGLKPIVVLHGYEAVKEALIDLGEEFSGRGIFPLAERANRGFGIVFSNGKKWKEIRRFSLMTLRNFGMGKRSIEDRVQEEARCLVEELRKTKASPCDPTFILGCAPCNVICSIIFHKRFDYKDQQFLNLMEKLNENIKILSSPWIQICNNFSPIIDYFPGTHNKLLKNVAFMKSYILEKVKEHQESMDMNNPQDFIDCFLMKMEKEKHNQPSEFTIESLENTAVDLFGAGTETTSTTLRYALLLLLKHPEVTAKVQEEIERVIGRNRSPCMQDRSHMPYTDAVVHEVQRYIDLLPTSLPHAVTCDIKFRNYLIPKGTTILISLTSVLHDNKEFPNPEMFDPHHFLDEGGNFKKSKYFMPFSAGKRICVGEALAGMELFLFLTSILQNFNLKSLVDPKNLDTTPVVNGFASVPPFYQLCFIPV
CYP2C9 inh: blocks human cytochrome P450 2C9 | P11712 | CYP2C9 Supersomes, luciferin-H conversion, luminescence | inhibition, % at 5 µM | actives 20% (n = 96,000) | AID 777;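 active = blocking of liver enzyme CYP2C9 beyond about 50% at 5 µM, limit read from the data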
CYP2C19 activ: activators of human cytochrome P450 2C19 | activation factor at 5 µM | recombinant CYP2C19, luciferin-H EGE luminescence; hits give high values; 0 = fully inhibited enzyme, 1 = untreated enzyme | P33261 | 96,000 tested, under 10 active;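 active = activation factor of at least 2 at 5 µM in the primary screen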;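 note: 0 = wells with 2.5 mM tranylcypromine and 1 = vehicle-only wells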
PostGolgi ctrl: inhibits growth of the yeast control strain | efflux-deficient yeast background strain, growth absorbance A615, 16 h | inhibition, % at 10 µM | actives 5% (n = 98,000) | AID 738
* marks the source's active call; other numbers are inactive results; . = not tested or not shown. Sampled rows, rich in hits. Any-hit rate of the full collection: about 32%. Cut-off read from the data, not from the text of the source, unless noted: active = inhibition above about 30%; inactive = the rest.

SMILES	CYP2C19 inhib	PostGolgi yeast	CYP2C9 act	CYP2C9 inh	CYP2C19 activ	PostGolgi ctrl
Cc1cccc(/N=C/c2c(O)cc(C)oc2=O)n1	-15	13	1.1	-11	1.1	1
Cc1cc(C)n2nc(-c3sccc3-n3c(C)ccc3C)cc2n1	0	3	0.9	9	1	22
CCC(c1nnnn1Cc1ccc2c(c1)OCO2)N1CCN(c2ccc(OC)cc2)CC1 (configuration not stated)	73*	0	0.2	83*	0.3	8
COc1ccc(CSc2nnc(C)n2N)cc1	-10	-3	1.1	-14	1.1	7
Cc1ccc(C(=O)Nc2ccc(S(=O)(=O)NCc3ccco3)cc2)cc1	22	-6	0.7	26	0.8	-1
O=C(CS(=O)CC(=O)N(CC(=O)NC1CCCC1)c1ccc2c(c1)OCCO2)Nc1ccc(F)cc1 (configuration not stated)	11	13	1	3	0.9	-4
Cc1ccccc1C1NS(=O)(=O)N=C1N (configuration not stated)	1	-3	0.9	12	1	10
COc1ccc(-c2cc3nc(C4CCN(C(=O)OC(C)(C)C)CC4)c(C(=O)O)cn3n2)cc1	-5	-17	0.2	75*	1.1	-6
CC(C)OC(=O)CCC1(C(=O)O)CCC(=O)NC1 (configuration not stated)	-12	-11	1.1	-15	1.1	-3
COc1ccc(C2CC(C(F)(F)F)n3nc(C(N)=O)c(Cl)c3N2)cc1OC (configuration not stated)	15	0	0.4	58*	0.9	-2
Cc1cc(C)n2nc(/C(C#N)=C/c3ccccc3)c(C#N)c2n1	5	0	0.8	18	0.9	6
O=C(NCC(c1cccnc1)N1CCN(c2ccc(F)cc2)CC1)c1ccc(F)cc1 (configuration not stated)	81*	2	0.2	77*	0.2	17
COc1cccc(NC(=O)C2CCN(S(=O)(=O)c3ccc4c(c3)OCCO4)CC2)c1	37	-5	1.5	-45	0.6	-3
CC1=CC(C)(C)Nc2ccc(OC(=O)C(Cc3ccccc3)N3C(=O)c4ccccc4C3=O)cc21 (configuration not stated)	8	1	0.4	56*	0.9	3
COc1ccc(N2CCN(CCCNC(=O)CN3CCN(Cc4ccccc4C)C3=O)CC2)cc1	7	-3	0.6	36	0.9	2
CCCCn1c(SCC(=O)NC(C)CC)nc2ccc(N3CCOCC3)cc2c1=O (configuration not stated)	28	0	0.4	60*	0.7	-2
CCc1ccc(NC(=O)C(C)Nc2ccc(S(=O)(=O)NC(C)=O)cc2)cc1 (configuration not stated)	11	-3	0.9	10	0.9	9
CC(=O)OC1COC(N2CCc3cc(Br)c([N+](=O)[O-])cc32)C(OC(C)=O)C1OC(C)=O (configuration not stated)	88*	15	0.1	94*	0.1	6
CCn1c(CSCc2ccc(C)cc2)nnc1SCC(=O)N1CCN(c2ccccc2)CC1	34	15	0.2	78*	0.7	15
Cc1nc2sc(C(c3cccs3)N3CCOCC3)c(O)n2n1 (configuration not stated)	8	5	1	-4	0.9	12
Nc1nc(SCc2ccc3c(c2)OCO3)n[nH]1	-13	1	1.1	-14	1.1	0
O=C(NCCCN1CCOCC1)C1(c2ccccc2)CCOCC1	-10	3	1.1	-6	1.1	4
Cc1cc(Nc2nc3ccccc3nc2Cl)n(-c2ccccc2)n1	44	11	0.7	28	0.6	11
c1cc(-c2nc3cc(Cc4ccc5oc(-c6ccncc6)nc5c4)ccc3o2)ccn1	11	.	0.5	51*	0.9	.
Cc1nc2ccccn2c1-c1csc(NCc2ccco2)n1	72*	1	0.4	59*	0.3	20
SMILES	CYP2C19 inhib	PostGolgi yeast	CYP2C9 act	CYP2C9 inh	CYP2C19 activ	PostGolgi ctrl
O=C(c1ccc2c(c1)OCO2)N1CCN(c2ccccc2F)CC1	83*	0	0.5	53*	0.2	13
COc1ccc2cnn(-c3ccc(C)cc3)c(=O)c2c1OC	28	-5	0.4	65*	0.7	8
CCOC(=O)N1CCN(C(=O)CSc2nc3c(cnn3-c3ccccc3)c(=O)[nH]2)CC1	22	-11	0.3	67*	0.8	22
CCn1c(SCC(=O)N2CCCc3ccccc32)nnc1-c1ccco1	71*	49*	1.1	-7	0.3	1
Cc1cccc(OCCn2c(S(=O)(=O)O)nc3ccccc32)c1	11	2	0.7	35	0.9	25
CSc1ccccc1NC(=O)c1cnc2n(c1=O)CCS2	-6	-2	1.2	-16	1.1	6
Cc1cc(-n2c(C)cc(C(=O)CSc3nc4ccccc4c(=O)n3Cc3ccco3)c2C)no1	2	1	1	-5	1	3
CCOC(=O)C1CCCN(C(=O)c2cc(=O)c3ccccc3o2)C1 (configuration not stated)	34	-4	1.2	-23	0.7	-8
COc1cccc(NS(=O)(=O)c2ccc3c(c2)n(C)c(=O)c(=O)n3C)c1	35	-5	0.5	50	0.6	5
O=C(C/C=N/OCc1ccccc1F)c1cnc(-c2ccc(Cl)cc2)s1	96*	12	0.5	49	0	6
COC(=O)c1ccc(C(=O)Nc2ccc3nc(-c4cccnc4)[nH]c3c2)cc1	40	1	0.3	67*	0.6	6
O=C(CSc1nnc(Nc2ccccc2)s1)Nc1ccc(S(=O)(=O)N2CCOCC2)cc1	-5	-2	0.9	10	1.1	3
O=C(c1ccccc1)N1CCN(C(=O)c2ccc(OC(F)(F)F)cc2)CC1	3	-1	0.9	13	1	0
COC(=O)C1=C(C(=O)OC)SC(=C2C(=S)C(C)(C)N(C(=O)CC(C)C)c3ccccc32)S1	70*	0	0.7	29	0.3	7
O=S(=O)(NCC1CCCO1)c1ccc(S(=O)(=O)N2CCCC2)cc1 (configuration not stated)	4	0	0.9	10	1	0
CC1CCc2cc(F)ccc2N1C(=O)CSc1nnc2c3ccccc3n(C)c2n1 (configuration not stated)	47	0	0.4	55*	0.5	12
Fc1ccc(Nc2ncnc3sc4c(c23)CCC4)cc1	88*	-5	0.4	61*	0.1	40*
COc1cccc(CNC(=O)C2CCCN(S(C)(=O)=O)C2)c1 (configuration not stated)	8	-6	0.3	75*	0.9	18
Cc1cccc(C)c1OCC(O)CN (configuration not stated)	-2	-3	1.1	-15	1	3
O=C(NCCC(c1ccccc1)c1ccccc1)c1ccc(Br)o1	67*	-4	0.3	74*	0.3	29
COc1ccc(OC)c(NC(=O)C2CCCN2C(=O)OCc2ccccc2)c1 (configuration not stated)	97*	3	0.4	62*	0	12
Cc1cc(=S)[nH]c2c(C)cccc12	18	7	1.7	-67	0.8	-1
Cc1nn(-c2cc(C)c3ccccc3n2)c2c1CCC2	24	18	0.9	10	0.8	-1
COc1ccc(OCCCC(=O)Nc2ccc3c(c2)OCCO3)cc1	76*	-12	0.1	86*	0.2	1
Cc1cccc(-c2nsc(SCC(=O)N3CCCC3)n2)c1	50*	2	1.1	-11	0.5	18
CC1(C)Cc2c(c(N3CCOCC3)nc3sc4c(=O)[nH]cnc4c23)CS1	-9	15	0.8	24	1.1	26
